Compound activity deposited in PubChem BioAssay by National Center for Advancing Translational Sciences (NCATS).
D2 ag-1 = Beta-Arrestin HTS for Positive Allosteric Modulators of the Human D2 Dopamine Receptor: Agonists. D(2) dopamine receptor (Homo sapiens), P14416. DiscoveRx PathHunter D2 beta-arrestin, luminescence, 90 min; 100% = 57 uM dopamine signal. activation, % (test concentration not listed). 360,000 tested, 0.084% active; in the data active = activation above about 40%
Target sequence (P14416 whole entry, looked up): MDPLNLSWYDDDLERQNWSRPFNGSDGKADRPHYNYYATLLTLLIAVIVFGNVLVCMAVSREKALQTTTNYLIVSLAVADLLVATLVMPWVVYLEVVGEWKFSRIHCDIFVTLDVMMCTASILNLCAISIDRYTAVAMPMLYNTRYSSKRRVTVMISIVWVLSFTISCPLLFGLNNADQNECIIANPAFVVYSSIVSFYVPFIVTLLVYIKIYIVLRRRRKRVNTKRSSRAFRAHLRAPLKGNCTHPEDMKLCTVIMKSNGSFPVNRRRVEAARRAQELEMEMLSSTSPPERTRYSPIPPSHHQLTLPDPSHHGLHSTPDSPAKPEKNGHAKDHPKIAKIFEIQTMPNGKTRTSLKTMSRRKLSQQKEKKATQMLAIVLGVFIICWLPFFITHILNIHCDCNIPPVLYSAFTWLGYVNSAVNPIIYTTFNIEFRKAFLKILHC
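Agonist mode: compounds alone added to overnight-plated D2 PathHunter cells for 90 min at 37 C, with 57 uM final dopamine (EC100) defining full response. Beta-arrestin recruitment detected by chemiluminescent reagent, read after 1 h at ambient temperature.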
D2 ag-2 = HTS Assay for Allosteric Agonists of the Human D2 Dopamine Receptor: Primary Screen for Agonists; D(2) dopamine receptor (Homo sapiens), P14416; HEK293 T-REx D2 cells, calcium flux agonist mode; activation, % at 2 µM; 340,000 tested, 0.53% active;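 active = activation over 3 SD above normal in the single-dose calcium agonist read, cut at about 30% in these data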
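Tetracycline-induced HEK293 Trex cells with D2 receptor force-coupled to calcium signaling, plated overnight at 30 C and loaded with no-wash calcium dye. Calcium flux read kinetically for 180 s after compound addition; responses flag agonists.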
D2 PAM-1 = HTS Assay for Positive Allosteric Modulators of the Human D2 Dopamine Receptor: Primary Screen for Potentiators; AID 485347, 2010; HEK293 T-REx D2, calcium flux, EC20 dopamine potentiation; potentiation, % at 10 µM; 340,000 tested, 0.34% active; D(2) dopamine receptor (Homo sapiens), P14416;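 active = potentiation over 3 SD above the plate norm, cut at about 30% in these data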
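Potentiation of an EC20 dopamine calcium response measured kinetically over 180 s, after a preceding 180 s compound-only read flagging agonists. Cells: inducible Hek293 Trex D2 line, 4000/well, cultured overnight at 30 C before dye loading.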
D2 antagonist = HTS Assay for Allosteric Antagonists of the Human D2 Dopamine Receptor: Primary Screen for Antagonists; HEK293 TREx D2 cells, calcium flux, dopamine EC80; inhibition, % at 10 µM; 340,000 tested, 2% active; in the data active = inhibition above about 30%; inactive = below that, where a call was filed
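Calcium flux kinetic readout in an inducible HEK293 TREx D2 line plated overnight at 30 C. After 180 s compound exposure, an EC80 dopamine challenge follows with another 180 s kinetic read to detect antagonism.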
D2 PAM-2 = Beta-Arrestin HTS for Positive Allosteric Modulators of the Human D2 Dopamine Receptor: Potentiators | D(2) dopamine receptor (Homo sapiens), P14416 | DiscoveRx D2 beta-arrestin cells, luminescence, 90 min; 100% = 57 uM dopamine signal | potentiation, % (no concentration beside the values) | 360,000 tested, 0.23% active | AID 624464, 2012; in the data active = potentiation above about 50%
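PathHunter beta-arrestin assay in DiscoveRx D2 cells. Compounds were added with an EC20 of dopamine (50 nM final) for 90 min at 37 deg C. Luminescence was read 1 h after detection reagent, with 57 uM dopamine as the EC100 control.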
Numbers stand for hits; . = inactive; ? = inconclusive; / = not tested or not shown. Rows were chosen to be rich in hits. Some 2.4% of all compounds tested hit in one or more screens of this group.

SMILES	D2 ag-1	D2 ag-2	D2 PAM-1	D2 antagonist	D2 PAM-2
COc1ccc(NC(=O)CN(C)C(=O)c2csc3c2CCCC3)cc1	.	.	.	.	.
O=C(O)[C@H]1CCCC[C@H]1C(=O)NCCc1ccccc1	.	.	.	45	.
Cc1cc[n+](-c2[nH]c(=O)sc2/C=N/NC([S-])=Nc2ccccc2)cc1	.	.	.	.	.
CCOC(=O)C1=C(C)NC2=C(C(=O)CCC2)C1c1coc2ccccc2c1=O (stereo unspecified)	.	.	.	.	.
CCOCCc1nn2c(=O)cc(COC(=O)C(CC)c3ccccc3)nc2s1 (stereo unspecified)	/	.	.	/	/
O=C1CCSc2ccc(Cl)cc2N1Cc1cccc(Cl)c1	.	.	.	33	.
Nc1nonc1C(=O)NCCNCc1c(OCc2ccccc2F)ccc2ccccc12	.	.	.	.	.
COc1ccc2nc(NC(=O)Nc3ccccc3)sc2c1	.	.	.	.	.
CC(=O)Nc1sc(N/N=C\c2ccccc2Cl)nc1-c1cccs1	.	.	.	.	54.8
COc1ccc(OC)c(N(C(=O)c2ccco2)C(C(=O)NC2CCCC2)c2cc(OC)c(OC)c(OC)c2)c1 (stereo unspecified)	.	.	.	36	.
CN1CCN(Cc2cc(=O)oc3ccc(Cl)cc23)CC1	.	.	.	44.8	.
COc1cc(C2Nc3cc(C)c(C)cc3NC3=C2C(=O)CC(C)(C)C3)ccc1OC(C)=O (stereo unspecified)	.	.	.	.	.
CCN(C(C)=O)c1cnc(C=NNC(N)=S)c2ccccc12	?	/	/	/	57
Cc1ccc(-c2nc(CS(=O)CC(=O)N3CCN(c4ccc(Cl)cc4)CC3)c(C)o2)cc1 (stereo unspecified)	/	.	.	/	/
COc1ccc(C2=NN(C(=O)CSc3ncccn3)C(c3ccc(C)cc3)C2)cc1 (stereo unspecified)	.	.	.	.	.
CCOc1ccc(CCNC(=O)Cn2ncn3c(cc4ccccc43)c2=O)cc1OCC	/	.	.	/	/
CCc1nc2ccc(C(=O)Nc3cc(-c4ccccc4)ccc3OC)cn2c1N(C=O)CCC(C)C	134	/	/	/	.
Cc1nc(N2CCCC2)ncc1C(=O)Nc1ccc(F)cc1F	/	.	.	/	/
CCOC(=O)c1c(C)[nH]c(C)c1S(=O)(=O)NCC1CCN(Cc2cccc(F)c2)CC1	.	.	.	74	.
CN(CC(=O)Nc1cccc(F)c1)CC(=O)Nc1cccc(S(=O)(=O)N2CCCCCC2)c1	.	.	.	.	.
O=C(CC1SC(=O)N(c2ccccc2)C1=O)Nc1ccc(Br)cc1 (stereo unspecified)	.	.	.	.	.
COCCn1nnnc1C(c1ccccc1OC)N1CCN(c2ccccc2F)CC1 (stereo unspecified)	.	.	.	.	.
O=C(NNC(=O)c1ccc([N+](=O)[O-])cc1)c1ccc(NS(=O)(=O)c2cccs2)cc1	.	/	/	/	.
CC(=O)Nc1cc[n+](C(C)C(=O)c2ccccc2)cc1 (stereo unspecified)	.	.	.	.	.
COc1ccc(C(=O)Nc2ccccc2N2CCOCC2)cc1[N+](=O)[O-]	.	.	.	.	.
SMILES	D2 ag-1	D2 ag-2	D2 PAM-1	D2 antagonist	D2 PAM-2
CCN1CCN(C(=O)c2cc3c(s2)-c2ccccc2S(=O)(=O)C3)CC1	.	.	.	45	.
COc1ccccc1-c1cc(C(=O)NCc2ccc(Cl)cc2)no1	.	/	/	/	.
Cc1c(-c2ccccc2)n(-c2ccccc2O)c2nc3c(c(=O)n(C)c(=O)n3C)n12	/	.	.	/	/
c1ccc2c(c1)nnn2-c1ncnc2sc3c(c12)CCCC3	.	.	.	31	.
CN(c1ccccc1C(=O)Nc1cccc(Cl)c1Cl)S(C)(=O)=O	.	.	.	53	.
Cc1ccc(C)c(NC(=S)/C(=C(\[O-])c2ccc(OC(F)F)cc2)[n+]2ccccc2)c1	.	.	.	31	.
O=C(c1cccs1)N1CCN(c2ccc(F)cc2)CC1	.	.	.	.	.
CCOc1ccc(OCC)c(NC(=O)Nc2ccc3c(c2)N(C)C(=O)CS3)c1	.	.	.	64	.
COc1ccc(-c2cc(OC(=O)c3cccc(C)c3)c3c(C)oc(C)c3c(=O)c2)cc1	/	.	.	/	/
Cc1cc2oc(=O)cc(CN3CCN(S(=O)(=O)/C=C/c4ccccc4)CC3)c2cc1C	.	35.7	.	.	.
COc1ccc(N(C(=O)CNC(=O)c2ccco2)C(C(=O)NC2CCCC2)c2cccnc2)cc1 (stereo unspecified)	.	.	.	.	.
O=C(NCCCN1CCN(c2ccccc2)CC1)C1CCCN(c2ncnc3c2nc2n3CCCCC2)C1 (stereo unspecified)	.	.	.	59	.
CC(=O)N1CCc2c(sc3c2c(=O)n(-c2cccc(Cl)c2C)c(=O)n3Cc2ccccc2C)C1	/	.	.	/	/
O=C(Nc1ccc(Nc2ccccc2)cc1)c1cccc(F)c1	.	.	32	.	.
Cc1ccc(-c2cnc(-c3ccncc3)o2)cc1	.	.	.	32	.
C=C(C)Cn1c(SCC(=O)Nc2cc(C)ccc2C)nc2sc3c(c2c1=O)CCCC3	/	.	.	/	/
O/C(=C\c1nc2ccccc2[nH]1)c1cccs1	.	.	.	.	.
COc1cc(C(=O)O/N=C(\N)c2ccc([N+](=O)[O-])cc2)cc(OC)c1OC	.	.	.	.	.
CC(=O)Nc1ccc(NC(=O)c2ccc([N+](=O)[O-])cc2Cl)cc1	.	.	.	.	.
O=C(N/N=C/c1cccc2ccccc12)c1cccnc1	.	.	.	37	.
N#Cc1nc(COc2ccccc2Cl)oc1NCc1cccnc1	.	.	.	40	.
COC(=O)COc1ccc2c(-c3cccc([N+](=O)[O-])c3)cc(=O)oc2c1	.	.	.	49.5	.
CC(C)OCCCn1c(=S)[nH]c2cc3c(cc2c1=O)OCO3	.	.	.	50	.
COc1ccc(C)cc1NC(=O)NC(C)c1c(-n2cccc2)sc(C)c1C (stereo unspecified)	/	.	.	/	/
O=C(Cc1ccccc1[N+](=O)[O-])NCCc1ccc(F)cc1	.	.	.	.	.
Cc1ccc(OCC(=O)N2CCN(C(=O)c3ccco3)CC2)cc1	.	.	.	.	.
OC1(c2ccc3c(c2)OCO3)CCN(Cc2ccc(F)cc2)CC1	.	.	.	73	.
Cn1c(C(=O)N2CCN(Cc3ccc4c(c3)OCO4)CC2)cc2sccc21	.	.	.	99.7	.
